This note sets out measurements from PubChem BioAssay (EPA / NIEHS).

Usually AC50 stands for the concentration at which the activity in the assay is half-maximal.

SMILES strings stand for the structures. Inconclusive results are not listed. The source made the active and inactive calls. How the source made its calls: active means hit-call score of the fitted dose curve at least 0.9, where 1 is the maximum; inconclusive means response in the unintended direction; inactive means score below 0.9.

A short description of this test: ACEA_ER_AUC_viability: ACEA Biosciences xCELLigence Real-Time Cell Analysis on Estrogen Receptor Agonism for Viability (AID 2283782).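 Further: hit means loss of impedance signal meaning reduced cell growth or viability.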 An outline of the steps:
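Viability endpoint: reduced impedance area under the curve relative to DMSO, recorded by real-time electrode sensing over ~80 h of continuous exposure. Duplicate plates of T47D in hormone-depleted medium; eight concentrations, 1:4 dilutions, 100 uM maximum.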
For the compound `CCOC(=O)/C=C(C)/C=C/C[C@@H](C)CCCC(C)C`, the AC50 was 87.8 µM (active).
On to `O=C(CCl)CCl`, for which the AC50 is 62.7 µM (active).
Consider `Nc1cccc2ccccc12`, for which the AC50 was 80.2 µM (active).
Consider `N#CCCO`, for which the AC50 is 22 µM (active).
In the case of `COc1ccccc1OC`, the compound was classed as inactive.
Turning to `CC(C)C1CCC(Cc2ccc(Cl)cc2)C1(O)Cn1cncn1` (stereo unspecified), the AC50 is 19.9 µM (active).
For the compound `CCOP(OCC)OCC`, the call was inactive.
On the same count and under the same terms, then `COc1cc2c(cc1OC)[C@@]13CCN4CC5=CCO[C@H]6CC(=O)N2[C@H]1[C@H]6[C@H]5C[C@H]43`, with “inactive”.
Regarding `CC(C)(c1ccccc1)c1ccc(O)c(C(C)(C)c2ccccc2)c1`, the AC50 was 8.68 µM (active).
Consider `ClCc1cccnc1`, for which the AC50 was 50 µM (active).
Take `COc1ccc(C(O)(c2cncnc2)C2CC2)cc1` (stereo unspecified): the AC50 is 67.6 µM (active).
For the compound `CCSC(C)CC1CC(=O)C(C(CC)=NOC/C=C/Cl)=C(O)C1` (stereo unspecified), the outcome was inactive.
For `CCc1ccccc1N`, the outcome was inactive.
Turning to `COc1ccc(OC)c(C=O)c1`, the AC50 is 50 µM (active).
For `CCC[CH2][Sn]([CH2]CCC)([CH2]CCC)[O]C(=O)c1ccccc1`, the AC50 was 1.28 µM (active).
In the case of `Oc1cccc2cccnc12`, the compound was called inactive.
Take `CC(=[OH+])/C=C(/C)[O-].CC(=[OH+])/C=C(/C)[O-].CC(=[OH+])/C=C(/C)[O-].[Al]`: the AC50 is 72.6 µM (active).
Take `Nc1ccc(Cl)cc1C(=O)c1ccccc1`: the outcome was inactive.
On to `ClCCBr`, for which the compound was classed as inactive.
Take `COC[C@H](C)N(C(=O)CCl)c1c(C)csc1C`: the compound was called inactive.
Take `ClC1=C(Cl)[C@]2(Cl)[C@H]3[C@H]([C@H]4C=C[C@H]3C4)[C@@]1(Cl)C2(Cl)Cl`: the AC50 is 83.2 µM (active).
For `Nc1ccc(-c2ccc(N)c(Cl)c2)cc1Cl`, the call was inactive.
Still for that read-out and setting: next, `CC(=O)OC(c1ccccc1)C(Cl)(Cl)Cl` (stereo unspecified): “inactive”; `O=C(O)C(F)(F)C(F)(F)C(F)(F)C(F)(F)C(F)(F)C(F)(F)C(F)(F)C(F)(F)C(F)(F)C(F)(F)F`: “inactive”.
For the compound `O=C(O)Cc1ccccc1`, the AC50 is 50 µM (active).
As to `CCc1ccccc1C`, the compound was classed as inactive.
For the compound `Nc1ccc(N=Nc2ccc(-c3ccc(N=Nc4c(S(=O)(=O)O)cc5cc(S(=O)(=O)O)c(N=Nc6ccccc6)c(O)c5c4N)cc3)cc2)c(N)c1`, the compound was classed as inactive.
Regarding `CC(=[OH+])/C=C(/C)[O-].CC(=[OH+])/C=C(/C)[O-].CC(=[OH+])/C=C(/C)[O-].[Fe]`, the compound was called inactive.
On to `C(=NC1CCCCC1)=NC1CCCCC1`, for which the AC50 was 28.6 µM (active).
Turning to `NC(=O)O`, the call was inactive.
In the case of `CCC(C)c1cccc(C(C)CC)c1O` (stereo unspecified), the AC50 is 77.1 µM (active).
